MCL1 BIM primary: inhibitors of MCL1 binding to BIM-BH3, primary screen, biochemical, fluorescence polarization; Induced myeloid leukemia cell differentiation protein Mcl-1 (Homo sapiens), Q07820; 320,000 compounds, 0.68% hits; inhibition, % at 10.9 µM; GST-MCL1 / FITC-Bim-BH3 fluorescence polarization; AID 2057, 2009;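 active = inhibition above the mean inhibition of all tested compounds plus 3 SD, set per campaign, cut at about 40% in these data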;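 also: 0% = DMSO wells and 100% = unlabeled Bim-BH3 peptide control; higher means more loss of mP so more displacement of Bim peptide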
Target sequence (Q07820 whole entry, looked up): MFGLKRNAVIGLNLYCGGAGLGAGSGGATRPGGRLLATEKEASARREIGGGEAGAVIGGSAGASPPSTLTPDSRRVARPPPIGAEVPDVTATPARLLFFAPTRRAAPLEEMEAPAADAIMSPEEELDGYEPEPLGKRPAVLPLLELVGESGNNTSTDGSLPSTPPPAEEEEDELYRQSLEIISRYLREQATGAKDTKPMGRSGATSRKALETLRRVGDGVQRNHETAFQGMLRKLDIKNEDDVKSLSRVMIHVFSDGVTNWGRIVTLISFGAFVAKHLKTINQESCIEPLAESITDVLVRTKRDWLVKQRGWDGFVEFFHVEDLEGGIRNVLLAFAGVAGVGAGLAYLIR
14-3-3 Bad inh: inhibitors of 14-3-3 zeta/Bad binding, primary screen, biochemical, TR-FRET, bovine 14-3-3 zeta; 14-3-3 protein zeta/delta (Bos taurus), P63103; TR-FRET 14-3-3zeta/Dy647-pBad peptide displacement, 1 h; inhibition, % at 21.7 µM; 220,000 compounds, 0.71% hits;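 active = inhibition above about 70%, limit read from the data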;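 also: 0% = full 14-3-3 plus peptide FRET controls and 100% = background without 14-3-3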
Target sequence (P63103 whole entry, looked up): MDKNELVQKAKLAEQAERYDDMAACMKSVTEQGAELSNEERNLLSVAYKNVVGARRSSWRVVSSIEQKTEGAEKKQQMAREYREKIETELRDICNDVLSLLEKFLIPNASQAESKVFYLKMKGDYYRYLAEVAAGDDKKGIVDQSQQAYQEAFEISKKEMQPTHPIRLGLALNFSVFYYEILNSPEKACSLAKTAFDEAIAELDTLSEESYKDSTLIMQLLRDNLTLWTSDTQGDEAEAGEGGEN
Mcl1 Noxa PPI: Mcl-1/Noxa binding inhibitors, primary screen, biochemical, TR-FRET, 1536-well | Induced myeloid leukemia cell differentiation protein Mcl-1 (Homo sapiens), Q07820 | TR-FRET Mcl-1/Noxa peptide binding, 2 h | inhibition, % at 21.7 µM | 220,000 compounds, 1.5% hits | AID 1022, 2008;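 active = compounds that cut the protein-peptide binding signal by more than 50% relative to plate controls in a single-dose test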;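 also: His-tagged Mcl-1 with rhodamine Noxa BH3 peptide and terbium anti-His antibody; 0% = Mcl-1 plus Noxa peptide wells and 100% = peptide-only wells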
Mcl1 Bid PPI: Mcl-1/Bid binding inhibitors, primary screen, biochemical, TR-FRET, 1536-well. Induced myeloid leukemia cell differentiation protein Mcl-1 (Homo sapiens), Q07820. TR-FRET Mcl-1/Bid-Dy647 peptide binding. inhibition, % at 21.7 µM. 220,000 compounds, 0.97% hits;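 active = compounds that cut the binding signal by more than half at the single screening dose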;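 also: His-tagged Mcl-1 with europium anti-His antibody binding Bid BH3 peptide; 0% = Mcl-1 plus peptide wells and 100% = peptide-only wells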
Mcl-1 Bim block: inhibitors of Bim peptide binding to Mcl-1, primary screen, biochemical, bead-based flow cytometry, multiplex. 190,000 compounds, 0.1% hits. inhibition, % at 10 µM. Bim peptide-Mcl-1 binding. AID 1009, 2008. Induced myeloid leukemia cell differentiation protein Mcl-1 (Homo sapiens), Q07820; in the data active = inhibition above about 40%;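 also: 0% = no compound tracer wells and 100% = peptide blocker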
Active calls of the source: *; nt = not tested or not shown; ! = not confirmed by another sample; [ ] = another dose, or the depositor's remark. Compounds with a hit are over-represented: about 2.5% of the library has one in this group of screens.

SMILES	MCL1 BIM primary	14-3-3 Bad inh	Mcl1 Noxa PPI	Mcl1 Bid PPI	Mcl-1 Bim block
COCCOC(=O)c1[nH]c2c(c1C)C(=O)CC(c1ccco1)C2 (stereo not given)	12	13	52*	-2	-2
O=[N+]([O-])c1cc(/C=N/n2c(-c3ccncc3)n[nH]c2=S)ccc1Cl	28	-4	65*	-50	4
Cc1ccc(N=C2NC(=O)/C(=C\c3ccco3)S2)cc1	13	-6	45	-28	-3
CCOc1cc(/C=C2\N=C(SC(C)C(N)=O)N(c3ccc(OC(F)F)cc3)C2=O)ccc1O (stereo not given)	-73	nt	nt	nt	nt
O=C(COc1ccccc1C(=O)c1cnn(-c2ccccc2)c1)Nc1ccccc1	3	84*[fluorescence artefact?]	24	6	0
Oc1nc(Nc2cccc(Cl)c2)sc1/C=C1\C=Nc2ccccc21	4	-4	36	-20	-2
CCOc1ccc(Br)cc1S(=O)(=O)Nc1ccc(NC(=O)c2ccccc2F)cc1	8	-11	-16	-25	-4
Nc1cc(Oc2cccnc2)cc([N+](=O)[O-])c1	nt	89*	4	-15	-37
Cn1c(=O)c(/C=C/c2ccccc2)nc2ccccc21	41*	-6	17	-14	-1
Cc1cc(C)c2nc(N3CCCN(C(=O)c4ccco4)CC3)c(C#N)cc2c1	22	12	73*	55*	1
COc1ccc(C(=O)Oc2ccc(=O)n(-c3ccccc3)n2)cc1	1	72*	-8	-29	0
COc1ccc(C(=O)NCC(=O)N2CCCCC2)cc1OC	2	-3	1	-25	1
O=C1Nc2c(Br)cc(Br)c3cccc1c23	-2	30	21	28	2
CCc1ccc[n+](-c2[nH]c(=O)sc2/C=N/N=C(\N)[O-])c1	0	2	13	-29	nt
CC(=O)c1ccc(-n2nnnc2SCC(=O)Nc2sc(C)c(C)c2C#N)cc1	2	18	65*	57*	-1
N#C/C(=C/c1ccc(OCc2ccc(C(=O)O)cc2)c(Br)c1)c1cccc(F)c1	9	15	74*	-43	-8
O=C(NCc1ccc(OC(F)(F)F)cc1)c1cc(-c2ccccc2)nn1CC1CC(c2cccnc2)=NO1 (stereo not given)	-8	nt	nt	nt	nt
O=C(O)c1ccc(NC2=C/C(=N/S(=O)(=O)c3ccccc3)c3ccccc3C2=O)cc1	nt	31	93*	-2	3
Cc1occc1C(=O)N1CCCC(Nc2ccc(F)c(F)c2)C1 (stereo not given)	5	nt	nt	nt	nt
N#Cc1ccc(OCC(=O)N/N=C2\CCc3ccccc32)cc1	-3	-2	-4	-4	-2
CC1CN(CCS(=O)(=O)c2cc(Cl)ccc2Cl)CC(C)O1 (stereo not given)	-6	nt	nt	nt	nt
Cc1cccc(OCc2nc(C#N)c(NCc3ccc4c(c3)OCO4)o2)c1	-5	-11	8	83*	0
COc1ccc(-c2ccnc3nc(N4CCOCC4)nn23)cc1	1	-6	-13	-12	7
Cc1ccc(-c2nc3ncccc3o2)cc1NC(=O)c1ccc([N+](=O)[O-])o1	-4	nt	nt	nt	nt
O=C(Nc1ccccc1)NC1CCS(=O)(=O)C1 (stereo not given)	4	-8	5	98*	1
SMILES	MCL1 BIM primary	14-3-3 Bad inh	Mcl1 Noxa PPI	Mcl1 Bid PPI	Mcl-1 Bim block
CN(C)CCOc1ccc(C(C)(C)c2ccccc2)cc1	-1	58	26	65*	-1
O=C(O)/C=C/c1ccc(O)c(O)c1	-2	-5	60*	-25	0
O=C(CN1CCN(c2ccc(F)cc2)CC1)NCc1ccc(F)cc1	11	nt	nt	nt	nt
Cc1ccc(-n2c(C)nc3oc4ccccc4c(=O)c3c2=O)cc1	21	9	65*	-8	0
Oc1cccc(/C=N/NC(=S)Nc2cccnc2)c1O	11	-7	66*	-89	-7
Cn1c(C(C#N)C2=C(Cl)C(=O)N(c3ccccc3)C2=O)nc2ccccc21 (stereo not given)	42*	10	nt	-10	-4
CC(C)C(O)(C#CCN1CCCC1)c1ccccc1 (stereo not given)	-1	52	34	32	0
CCc1nnc(NS(=O)(=O)c2ccc(NC(=S)NC(=O)/C=C/c3ccc(F)cc3)cc2)s1	12	4	61*	-31	-5
CCCn1c(SC(C)C(=O)O)nc2ccccc21 (stereo not given)	-7	83*	-4	17	-2
Cc1cc(N2C(=O)C(O)=C(C(=O)c3cc4ccccc4o3)C2c2cccs2)no1 (stereo not given)	-34	nt	nt	nt	nt
COc1cc(NC(=S)NC(=O)c2ccccc2F)ccc1NC(=O)c1ccco1	12	30	32	53*	-7
O=C(N/N=C/c1ccncc1)c1cccc(NC(=O)c2ccccc2Cl)c1	10	-3	18	-13	42*
O=C1C2CCCN2c2ccc(S(=O)(=O)N3CCOCC3)cc2N1Cc1ccccc1F (stereo not given)	-13	7	14	-56	0
Cc1ccc2oc(=O)c3cnn(CC(=O)NC4CCC(C)CC4)c3c2c1 (stereo not given)	-7	10	9	34	-2
Cc1cc(C)nc(NCC(O)COc2ccccc2C)n1 (stereo not given)	4	9	-13	101*	-2
CCOc1ccc(OCC)c(NC(=O)CN2CCN(c3cc(C)ccc3C)CC2)c1	7	58	8	51*	-3
CCN(CC)c1ccc(NC(=O)COC(=O)CCC(=O)c2ccc(F)cc2)cc1	21	-3	70*	-68	-5
COc1cc(-c2nc3ccc4ccccc4c3c3c2CCC3)cc(OC)c1OC	-2	71*	25	10	-1
Cn1ncc([N+](=O)[O-])c1C(=O)Nc1cccc(Cl)c1	7	nt	nt	nt	nt
OCCN(Cc1ccccc1)Cc1ccc(Cl)cc1Cl	6	87*	7	38	0
CCC(=O)Nc1ccc(NC(=S)NC(=O)/C=C/c2ccco2)cc1	20	nt	nt	nt	nt
O=C1C(Cl)=C(N2CCCCC2)C(=O)C(Cl)=C1c1cnc(N2CCCCC2)s1	nt	27	109*	65*	62*
CC(NCc1cccnc1)c1ccccc1 (stereo not given)	2	nt	nt	nt	nt
CC(C)(C)N1C(=O)c2ccc(C(=O)O)cc2C1=O	10	11	14	11	-4
